Source: article PMC4336329 (PLoS ONE, 2015)
Out of some 310,000 compounds screened, about 14,000 (4.5%) showed an effect of 50% or more. Effects have a minus sign here. Many of the other results were omitted from the sample, so strong results are more common in it than they were.

The molecules below were run against human ether-à-go-go-related gene (hERG) potassium channel (human, UniProt Q12809) (assay: primary screen, population patch clamp on CHO cells stably expressing hERG; higher = less effect of the substance).
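Further: peak tail current of the secondary pulse compared with the same well before compound.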

Chain of human ether-à-go-go-related gene (hERG) potassium channel (Q12809 whole entry, looked up): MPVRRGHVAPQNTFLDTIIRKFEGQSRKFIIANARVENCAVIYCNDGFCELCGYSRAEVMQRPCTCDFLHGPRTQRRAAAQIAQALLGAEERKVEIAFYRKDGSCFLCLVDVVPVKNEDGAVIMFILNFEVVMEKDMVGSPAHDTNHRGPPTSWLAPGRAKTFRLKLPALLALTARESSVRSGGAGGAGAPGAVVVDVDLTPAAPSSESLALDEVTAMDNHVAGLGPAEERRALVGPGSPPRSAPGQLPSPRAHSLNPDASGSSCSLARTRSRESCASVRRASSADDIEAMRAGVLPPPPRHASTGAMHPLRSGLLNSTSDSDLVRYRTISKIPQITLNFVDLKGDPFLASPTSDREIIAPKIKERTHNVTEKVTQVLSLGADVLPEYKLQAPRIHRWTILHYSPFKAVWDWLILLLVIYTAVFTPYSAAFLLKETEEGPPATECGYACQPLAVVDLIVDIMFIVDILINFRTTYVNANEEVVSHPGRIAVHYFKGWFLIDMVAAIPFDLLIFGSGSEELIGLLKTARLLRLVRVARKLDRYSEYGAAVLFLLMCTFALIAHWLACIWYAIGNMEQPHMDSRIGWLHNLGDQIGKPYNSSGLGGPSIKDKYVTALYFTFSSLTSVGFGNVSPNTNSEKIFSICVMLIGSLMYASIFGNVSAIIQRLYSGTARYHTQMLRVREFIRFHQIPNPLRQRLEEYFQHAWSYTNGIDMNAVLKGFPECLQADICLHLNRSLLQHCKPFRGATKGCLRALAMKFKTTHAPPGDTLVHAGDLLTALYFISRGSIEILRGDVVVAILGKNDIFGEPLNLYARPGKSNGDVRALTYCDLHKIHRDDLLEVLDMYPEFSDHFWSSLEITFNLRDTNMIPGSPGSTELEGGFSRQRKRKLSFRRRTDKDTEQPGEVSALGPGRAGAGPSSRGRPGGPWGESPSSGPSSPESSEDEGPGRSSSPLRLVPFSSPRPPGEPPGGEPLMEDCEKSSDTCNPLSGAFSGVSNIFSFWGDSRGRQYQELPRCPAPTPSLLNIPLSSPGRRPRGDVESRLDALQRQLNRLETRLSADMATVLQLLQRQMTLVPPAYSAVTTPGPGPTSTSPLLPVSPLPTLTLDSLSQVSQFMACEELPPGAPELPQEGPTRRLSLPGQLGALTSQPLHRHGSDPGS

Compound | hERG current change (%, negative = inhibition) at 10uM [%]
CS(=O)(=O)O.O.Oc1ccc2c3c1O[C@H]1c4oc5ccccc5c4C[C@@]4(O)[C@@H](C2)N(CC2CC2)CC[C@]314 | -76.9
CC1CCC2(CC1)NC(=O)N(Cc1cccc(C(F)(F)F)c1)C2=O (stereo not drawn) | 12.9
CCCN(CCC)CCN1C(=O)C2C(C(=O)Nc3cccc(SC)c3)C3C=CC2(O3)C1C(=O)NC1CCCCC1 (stereo not drawn) | -68.2
COc1ccc(Br)cc1CN(C)C(=O)Cc1ccc(OC)c(S(=O)(=O)N2CCOCC2)c1 | -41
O=C(c1ccc(CS(=O)Cc2ccc(Cl)cc2)o1)N1CCN(c2ccccn2)CC1 (stereo not drawn) | -61.2
Cc1cccc(Nc2nc(-c3c(C)nc4ccccn34)cs2)c1 | 0.479
O=C(Nc1cc(C(F)(F)F)ccc1N1CCOCC1)c1ccccc1F | -4.2
N#Cc1cccc(C(=O)N(CCc2ccccc2)Cc2cccs2)c1 | -53.3
COc1ccccc1C1CCN(c2ccc(CO)cc2[N+](=O)[O-])CC1 | 4.52
CCn1ccnc1CN1CCCC(C(=O)c2ccc3cc(OC)ccc3c2)C1 (stereo not drawn) | -70.6
O=C(/C=C/c1ccco1)N/C(=C\c1ccco1)C(=O)NCCc1nc2ccccc2[nH]1 | -22.6
CCCCOC(=O)Nc1cccc(Cl)c1C | -15.6
Cc1oc(S(=O)(=O)N2CCOCC2)cc1C(=O)Nc1ccc(F)cc1 | -6.29
COc1ccc(C(=O)N/C(=C/c2ccc(Cl)cc2)C(=O)Nc2ccc(C(=O)O)cc2)cc1 | 11.4
COCCOc1cc(NC(=O)c2cccc(OC)c2)c(Cl)cc1Cl | 6.22
COc1ccccc1CNC(=O)C1CCN(Cc2nc(-c3cccc(Cl)c3)oc2C)CC1 | -78
CCCN1CCN(C(=S)Nc2ccc3nc(N4CCN(CC)CC4)cc(C)c3c2)CC1 | 2.61
CC1CCN(C2CC(=O)N(c3ccccc3)C2=O)CC1 (stereo not drawn) | 8.4
O=C(Nc1cccc(S(=O)(=O)N2CCCCCC2)c1)C1CCN(C(=O)c2ccc(F)cc2)CC1 | -88
CCN(CC)P(=O)(c1ccccc1)c1c(C)nc2ccccn12 (stereo not drawn) | -3.24
Cc1nc(N2CCN(C(=O)CCC(=O)O)CC2)c2c(C)c(C)sc2n1 | -1.2
COc1ccc(C(=O)N2CCCC2)cc1 | -2.88

Compound | hERG current change (%, negative = inhibition) at 10uM [%]
CC1(C)Cc2ccccc2-c2nc3n(c(=O)c21)CCCS3 | 12.8
Nc1ccc(C(=O)NC23CC4CC(CC(C4)C2)C3)cc1 | 16.3
COc1ccc(C(=O)N2CCN(c3nc(C4CC4)nc4sc(C)c(C)c34)CC2)cc1.Cl | -23.8
O=C(NCc1ccco1)c1cccn2c(=O)c3c4c(sc3nc12)CCCC4 | 13.6
Cc1ccc(S(=O)(=O)N(C)CC(=O)Nc2ccncc2)cc1 | -8.2
CN(O)/C=c1/ccc2c(n1)C(=O)C=CC=2 | -8.33
COCCNC(=O)c1cc2c(-c3ccccc3F)nn(C)c2s1 | -6.2
Cc1ccccc1NC(=O)c1cccc(S(=O)(=O)N2CCOCC2)c1 | 31.9
Cc1ccc(C)c2[nH]c(=O)c(CN(Cc3cccs3)C(=S)NCc3ccco3)cc12 | -33
CCOC(=O)C1CCN(CC(=O)c2c(C)[nH]c3cc(C)ccc23)CC1 | -60.5
CC1C(=O)N(Cc2ccccc2F)c2ccccc2N1C(=O)c1c(F)cccc1F (stereo not drawn) | -6.04
COc1ccc(N2CCN(C(=O)CCNC(=O)Cn3ccc4ccccc4c3=O)CC2)cc1 | -8.61
Cc1cc(C)n(C(=O)CCC2COc3ccccc3O2)n1 (stereo not drawn) | -76.6
CCOC(=O)c1cnc2c(C)cccc2c1NCCCN1CCOCC1 | -72.8
Cc1ccc(NC(=O)CCSc2nnc3ccccn23)cc1 | 2.6
CCC1CCCCN1CCCNC(=O)c1cn(CC)c2ccc(S(=O)(=O)N(C)C3CCCCC3)cc2c1=O (stereo not drawn) | -79.8
FC(F)(F)c1cccc(-c2cc(C3CCNCC3)[nH]n2)c1 | -44.3
Nc1ccc(-c2nnc(-c3ccc(-c4ccccc4)cc3)o2)cc1 | 4.31
CC(C)(C)C(=O)N1CCN(c2ccc([N+](=O)[O-])cc2Cl)CC1 | -33.2
O=[N+]([O-])/C=C/c1ccc2c(ccn2Cc2ccccc2)c1 | 15.8
CCC(c1nnnn1CS(=O)(=O)c1ccc(C)cc1)N1CCN(c2nc3ccccc3s2)CC1 (stereo not drawn) | -4.38
O=S(=O)(c1ccc(Br)cc1)N1CCN=C1SCc1cccc(F)c1 | 8.08

Compound | hERG current change (%, negative = inhibition) at 10uM [%]
CCC1C(=O)C(C)(C)C(=O)OC1c1ccc([N+](=O)[O-])cc1 (stereo not drawn) | -7.26
Brc1ccc(OCc2cn3ccccc3n2)cc1 | -7.75
CCOC(=O)C1(Cc2ccc(OC)cc2)CCN(C(=O)C2=CCCC2)CC1 | -33.8
CCCCN(C)CCNC(=O)c1cc2c(-c3ccccc3F)nn(C)c2s1 | -48
CC(C)CC(C(=O)NC(=O)NCc1ccccc1)N1C(=O)c2ccccc2C1=O (stereo not drawn) | 8.22
CCN1CCN(c2ccc(S(=O)(=O)N3CCOCC3)cc2NC(=O)/C=C/c2ccc(C)cc2)CC1 | -46
COc1ccc(S(=O)(=O)Nc2ccc(S(=O)(=O)Nc3nccs3)cc2)cc1 | 19.9
CCn1c(SCC(=O)Nc2ccc3c(c2)OCCO3)nnc1-c1ccco1 | -25.9
O=C(CSc1ccccc1)Nc1cc(S(=O)(=O)N2CCOCC2)ccc1N1CCOCC1 | 14.5
CCOC(=O)c1cc2c(ccn2C)n1CC(=O)N1CCC(Cc2ccccc2)CC1 | -24.1
Cc1ccc(C)c2[nH]c(=O)c(CN(CCN3CCCC3)C(=O)Nc3ccc(F)cc3)cc12 | -75.7
CCOC(=O)c1nn(-c2ccc([N+](=O)[O-])cc2)cc1O | 2.65
Cc1ccc(S(=O)(=O)Nc2ccccc2C(=O)N2CCN(C)CC2)cc1 | -3.2
C[N+](C)(C)CC(=O)Nc1ccc(Cl)cc1C(=O)c1ccccc1.[Br-] | 21.4
COc1cccc(CC(=O)NCC2(N3CCCCC3)CCCCC2)c1 | 25
CSc1ccc(CCNS(=O)(=O)c2c(C)[nH]c(C)c2C(=O)N2CCCCC2)cc1 | -15.2
O=C(CCNS(=O)(=O)c1cccc2nonc12)N1CCN(c2cccc(Cl)c2)CC1 | -50.6
CCCn1c(N2CCN(C(=O)N3CCCCC3)CC2)nc2ccccc21.Cl | -20.4
Cc1ccc(OCCN2CCCC2)cc1.O=C(O)C(=O)O | -3.76
Cc1ccccc1N1CCN(Cc2nc(Cc3ccccc3)no2)CC1 | 9.18
Cc1ccc(/C=C2\C(=N)N3N=C(CC(=O)N4CCOCC4)SC3=NC2=O)o1 | 12.2
c1ccc(C[C@H]2CNCCN2CC2(c3ccccc3)CC2)cc1 | -14.9

Compound | hERG current change (%, negative = inhibition) at 10uM [%]
Cc1cccc(OCC(=O)N2CCN(C(=O)c3ccco3)CC2)c1 | -6.95
COc1cc(N/C(N)=N/c2nc(C)cc(C)n2)c(OC)cc1Cl | -56.7
CC#CP(=O)(OCC)C(O)(c1ccccc1)C(F)(F)F (stereo not drawn) | -3.29
Cc1ccc2c(c1)COc1c3ccc(C(=O)NCC4CC4)cc3nn1-2 | -6.56
Clc1ccc(C[n+]2cc(-c3ccccc3)n3c2CCC3)cc1.[Cl-] | -33.5
CC(=O)OCc1cc2cccc(C)c2[nH]c1=O | -9.76
CN(Cc1cnn(C)c1)C(=O)C1CCC(=O)N(Cc2cccc(F)c2)C1 (stereo not drawn) | -49.8
CCOC(=O)/C(=N\Nc1cc(Cl)ccc1Cl)N1CCN(C)CC1 | -16.9
CCOc1ccc(C(=O)Nc2ccc(CN3CCOCC3)cc2)cc1Br | -46.6
Cn1cc(CN2CCCC(C(=O)c3ccc(-c4ccccc4)c(F)c3)C2)cn1 (stereo not drawn) | -55.4
Nc1nc(-c2ccccc2)nc2sc3c(c12)CCCC3 | 11.7
Cc1ccccc1C(=O)Nc1ccc(Cl)cn1 | 6
Cc1ccc(S(=O)(=O)Nc2nc(CN3CCOCC3)nc3sc(C)c(C)c23)cc1 | -43
Cc1c(C(=O)N2CCN(c3ccccc3F)CC2)sc2ncn(CC(=O)N3CCOCC3)c(=O)c12 | -3.64
COC(=O)c1ccc([C@H]2CC(=O)O2)cc1 | 1.35
C#CCSc1nnnn1-c1cccc(Cl)c1 | -9.19
COc1ccc(C2Nc3ccccc3C(=O)N2NS(=O)(=O)c2ccccc2)cc1OC (stereo not drawn) | 13.5
CCOC(=O)N1CCN(C(=O)/C(=C\c2ccc(SC)cc2)NC(=O)c2ccccc2)CC1 | -78.5
COc1ccc(S(=O)(=O)NCC2CCCN(Cc3ccc(O)cc3)C2)cc1 (stereo not drawn) | -59.2
C/C(=N/NC(=O)c1cccs1)c1c(C)[nH]n(-c2nc3ccccc3s2)c1=O | 7.38
C=CCN(CC=C)C(=O)c1ccc(OC2CCN(Cc3ccccn3)CC2)cc1 | -9.67
